Shiga inhibitor – inhibitors of Shiga toxin in Vero cells; hit rate 9.2% among 290,000; inhibition, % at 38.7 µM; Vero cells, Shiga toxin protein synthesis inhibition reporter; AID 2315; in the data active = inhibition mostly above about 28%, no sharp cut-off; inactive = mostly below about 43%; note: 0% is about no effect
SARS PLP yeast – inhibitors of SARS-CoV papain-like protease in yeast | AID 485353 | S. cerevisiae expressing SARS-CoV PLpro, growth rescue | hit rate 0.19% among 330,000 | Potency, µM (highest dose often 32.9 µM), for inactives: at the top dose activity, positive = growth rescue, actives largely listed as activators; calls by dose curve; note: potency is the fitted concentration of half-maximal effect; 0% is about no effect; nearly all actives have a fitted effect of over 55% in size
Pf growth 96h – inhibits malaria parasite growth, 96 h. hit rate 6.9% among 320,000. P. falciparum luciferase reporter growth, 96 h. AID 504834. Potency, µM (doses to about 28.7 µM), for the others: at the top dose activity change, negative = inhibition, most hits filed as inhibitors; note: potency is the fitted concentration of half-maximal effect; % is set by controls: 0 for no effect and ±100 for the full control effect
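Erythrocytes infected with luciferase-expressing P. falciparum were dispensed at 2% hematocrit and 0.05% parasitemia (final), then incubated with compounds 96 hours at 37 C in 5% CO2. Luminescence after detection reagent addition reported growth.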
AMA1 RON2 block – disrupts binding of P. falciparum AMA1 to RON2; AlphaScreen AMA1-biotinylated RON2 peptide binding; Potency, µM (highest dose often 58.2 µM), without a hit: at the top dose activity change, negative = inhibition, most hits filed as inhibitors; hit rate 0.2% among 360,000; AID 720542;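 note: potency is the fitted concentration of half-maximal effect; 0% = vehicle wells and -100% = peptide control; nearly all actives have a fitted effect of over 45% in size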
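AMA1 (3D7) with his tag at 25 nM final met compounds first, then biotinylated RON2 peptide at 25 nM; detection used donor plus acceptor beads, 10 µg/mL apiece, read by AlphaScreen after 30 min at room temperature.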
Pf growth 48h – P. falciparum growth inhibition at 48 hours (one generation). P. falciparum luciferase growth in erythrocytes, 48 h. hit rate 5.9% among 310,000. Potency, µM (series often up to 28.7 µM), inactives show at the highest dose activity change, negative = inhibition, hits mostly inhibitors. AID 504832; note: potency is the fitted concentration of half-maximal effect; % is set by controls: 0 for no effect and ±100 for the full control effect
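Here the parasites carry a stable luciferase gene and grow inside erythrocytes in Albumax-based RPMI medium with compound for one erythrocytic cycle. Activity is scored as loss of luminescent signal.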
CHX counter – counter-screen hit for Shiga toxin inhibitors, cycloheximide. max response, %. hit rate 12% among 300,000. cell reporter, cycloheximide protein synthesis inhibition counterscreen. AID 2314; in the data active = max response mostly above about 13%, no sharp cut-off; inactive = mostly below about 14%; note: read at 38.3 µM for the half of the compounds with a filed dose; 0% is about no effect
Starred values were filed as active, the others as inactive; ? = inconclusive; nt = no result given; ! = not active in a repeat; [ ] = dose if it differs, or a comment. Sampled rows, rich in hits. Any-hit rate of the full collection: about 19%. Unless noted, calls come from the whole dose curve; as a rule, active = well fitted curve in the direction sought with a large enough effect; inconclusive = small, poorly fitted or top-dose-only effect, or another doubt; inactive = no such curve, though single readings can be large; an effect the other way counts as inactive or inconclusive.

SMILES | Shiga inhibitor | SARS PLP yeast | Pf growth 96h | AMA1 RON2 block | Pf growth 48h | CHX counter
CN(C)C(=O)COc1ccc2cc(-c3ccccc3)c(=O)oc2c1 | 54* | 1% | 7%[5.75 µM] | -2% | 116% | 25*
N=C1c2ccccc2CN1NC(=O)CC12CC3CC(CC(C3)C1)C2 | -1 | -1% | 1.9µM* | 10% | ? | -3
CC1=CCC(/C=N\Nc2nnc3c(n2)[nH]c2ccccc23)CC1 (stereo not drawn) | 55* | 7% | ? | nt | 69% | 76*
C[C@H]1C[C@@H]2[C@H]3CCC4=CC(=O)C=C[C@@]4(C)[C@@]3(Cl)[C@@H](O)C[C@]2(C)[C@]1(OC(=O)c1ccco1)C(=O)CCl | nt | nt | 2µM* | nt | 4.5µM* | nt
CCN(CC)C(=O)COc1ccc2c(-c3ccccc3)cc(=O)oc2c1 | -6 | -6% | 184% | -2% | ? | -2
CCCC(c1nnnn1CS(=O)(=O)c1ccc(C)cc1)N1CCN(C2CCCC2)CC1 (stereo not drawn) | -1 | -1% | 7% | -6% | ? | -8
CN1CC(C(=O)O)Cc2c1ccc1ccccc21 (stereo not drawn) | 19 | -1% | 40% | 6% | ? | 14
COC(=O)C1=C(c2ccc(F)cc2OCc2ccccc2)C[C@@H]2CC[C@H]1N2C(=O)NCc1ccc(C)cc1 | nt | -3% | ? | 15% | 9.3µM* | nt
C=CCN(C(C(=O)OC)C(C)C)S(=O)(=O)C=C (stereo not drawn) | -2 | nt | nt | nt | nt | -3
O=C1c2ccccc2NC(c2ccccc2O)N1O (stereo not drawn) | -10 | 5% | ? | 76% | nt | -2
CCCn1nc(C(=O)Oc2ccc3c(C)cc(=O)oc3c2)c2ccccc2c1=O | -11 | -6% | 5% | 18% | 27% | -2
O=C1C=C(c2ccccc2)C[C@@H](c2ccc(Cl)cc2)C1 | nt | 5% | ? | 31% | 2.6µM* | nt
O=C(NCCC(=O)N1CCCCCCC1)c1ccc(Br)cc1 | nt | 0% | 10µM* | 65% | 13µM* | nt
Cc1cc(C)cc(NC(=O)C2(c3ccccc3)CC2(Cl)Cl)c1 (stereo not drawn) | -5 | -33% | 2.3µM* | 3% | 4.7µM* | -5
c1csc(-c2nnc(N3CCCCCC3)c3ccccc23)c1 | 77* | -11% | -29% | -26% | 4% | 15*
CC(=O)c1cccc(NC(=O)Cn2cnc(S(=O)(=O)N3CCC(C)CC3)c2)c1 | -1 | 3% | -18% | 1% | -3% | 1
CCOC(=O)c1ccc(NS(=O)(=O)c2ccc3c(c2)NC(=O)CCS3)cc1 | -2 | -5% | ? | -4% | -16% | 2
CCc1ccc(CN2CCC(C(=O)Nc3ccc(-n4nc(C)cc4C)cc3)CC2)o1 | -4 | 1% | ? | -5% | 6.6µM* | -4
Nn1c(-c2cccs2)nc2sc3c(c2c1=O)CCCC3 | 108* | -13% | 270% | 37% | 240% | 35*
O=C(NC(=S)Nc1ccccn1)c1cccc([N+](=O)[O-])c1 | 76* | 0% | -17% | 95% | -15% | 43*
CN1C(=O)C(=Cc2cn(CC#N)c3ccccc23)C(=O)N(C)C1=O | -5 | 0% | ? | -8% | 7% | -5
O=S(=O)(NCc1ccc2c(c1)OCO2)c1ccc(F)c(F)c1 | -8 | -1% | 24% | 11% | 10% | 1
COC(=O)C1=C(C)N(Cc2ccccc2)C(=NCc2ccc(OC)cc2)N[C@H]1c1ccccc1 | -4 | 6% | -4% | -2% | ? | -3
O=C1NC(c2ccc(Cl)c([N+](=O)[O-])c2)Nc2ccccc21 (stereo not drawn) | -8 | 3% | ? | 0% | ? | 0
COc1ccc(-c2nc3ccccn3c2NCc2ccc3c(c2)OCO3)cc1 | 49* | -6% | -85% | ? | 36% | 22*
SMILES | Shiga inhibitor | SARS PLP yeast | Pf growth 96h | AMA1 RON2 block | Pf growth 48h | CHX counter
Clc1ccc(-c2nnsc2SCc2ccccc2)cc1 | 49* | -6% | -20% | 43% | -12% | 44*
Cc1nn(Cc2ccccc2Cl)c(Cl)c1C(=O)NCCc1ccccc1 | 100* | 7% | 126% | 3% | 169% | 47*
CCOc1ccc(C(=O)NC(=S)Nc2ccccn2)cc1[N+](=O)[O-] | 31 | -2% | 24% | 13% | 34% | 15*
Oc1c(N=NC(=S)Nc2ccccc2F)c2ccccc2n1Cc1cccc(Cl)c1 | 11 | 3% | 14% | 11% | ? | 9
CC(C)(C)NC(=O)CSc1nc(-c2ccccc2)c(-c2ccccc2)[nH]1 | -29 | -5% | nt | 9% | ? | -2
CCOc1ccc(NC(=O)C23CC4CC(C2)CC(c2ccccc2)(C4)C3)cc1 | -8 | -3% | 1.9µM* | 5% | ? | 1
O=C(CNc1ccc(Br)cc1)Nc1cccc(S(=O)(=O)N2CCCC2)c1 | nt | 0% | -51% | -3% | -85% | nt
Cc1cccc(CC(=O)NCCS(=O)(=O)N2CCN(c3cccc(Cl)c3)CC2)c1 | nt | 5% | 35% | -8% | ? | nt
COC(=O)CC1=C(c2ccc([N+](=O)[O-])cc2)CCC1=O | nt | nt | nt | -8% | nt | nt
Cc1csc2ncc(C(=O)Nc3ccccc3Cl)c(=O)n12 | 16 | 0% | 48% | -1% | 86% | -2
Cc1ccc2nc(-c3ccc(NS(C)(=O)=O)cc3)cc(-c3ccccc3)c2c1 | -18 | -28% | ? | -9% | ? | -4
CCN(CC)CCCOC(=O)C(OC)(c1ccccc1)c1ccccc1 | -3 | 10% | -27% | -5% | nt | -6
COC(=O)C1=C(c2ccc(F)cc2OCc2ccccc2)C[C@@H]2CC[C@H]1N2C(=O)NCc1ccc(F)cc1 | nt | -9% | ? | 4% | 10µM* | nt
COc1ccc(COc2cc(-c3cccc(OC)c3)nc3ccc(NC(=O)c4ccccc4)cc23)cc1 | 19 | 0% | 12µM* | 12% | 12µM* | 1
O=C1C(Nc2ccccc2)=C(N2CCCCC2)C(=O)c2ccccc21 | 72* | 3% | 34% | 0% | 0.47µM* | 31*
Cc1ccc2[nH]c3c(c2c1)CN(C(=O)CN1CCN(c2ccccc2F)CC1)CC3 | -18 | -33% | ? | nt | -8% | 1
O=C(/C=C/c1ccc2c(c1)OCO2)NCc1ccncc1 | 31 | 0% | 35% | -24% | 29% | 11
COc1ccc(Cl)cc1C(=O)C1CCCN(Cc2cnc(C)s2)C1 (stereo not drawn) | 53* | 1% | ? | -24% | ? | 17*
COc1cc(/C=N/Nc2cc(C)nc(N)n2)ccc1O | 36* | -1% | ? | 70% | -31%[0.00184 µM] | 13

Assay outcomes deposited in PubChem BioAssay by National Center for Advancing Translational Sciences (NCATS).
